# Measurements taken from PubChem BioAssay (NCATS).
# “And” between values parts separate entries of the source, which are not always exact repeats. Equal values may be shown once. Results filed as inconclusive are left out. A call without a number means that no potency is given here. The source made the active and inactive calls. Unless noted, calls come from the whole dose curve; as a rule, active = well fitted curve in the direction sought with a large enough effect; inconclusive = small, poorly fitted or top-dose-only effect, or another doubt; inactive = no such curve, though single readings can be large; an effect the other way counts as inactive or inconclusive.
# Key:
# [1] = Primary qHTS for small molecule stabilizers of the endoplasmic reticulum resident proteome: Secreted ER Calcium Modulated Protein (SERCaMP) assay (AID 1508630); conditions: SH-SY5Y GLuc-SERCaMP (Gaussia luciferase released on ER calcium loss) secretion, thapsigargin, luminescence; series mostly up to 38.4 µM
# Procedure, shortened: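 GLuc-SERCaMP-expressing SH-SY5Y cells, pretreated 16 h with compound, are challenged with thapsigargin to empty ER calcium stores; after 4 h, coelenterazine is added directly to the medium and luminescence is imaged.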
# [2] = A High-Content qHTS Against Drug Library for the Identification of Small Molecules that Inhibit DYT1 Early Onset Primary Dystonia-Associated Cell Pathology (AID 1645839; calls by dose curve); conditions: HEK293 Flp-In EGFP-delE TorsinA, punctate imaging, 48 h; series mostly up to 46.1 µM
# Procedure, shortened: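 In this high-content image screen, delE TorsinA mislocalization in inducible Flp-In 293 cells is scored as %pathology, with cell count serving as the counterscreen. Compound exposure lasts 48 h under tetracycline induction in reduced-serum medium.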
# [3] = target: Cytochrome P450 2D6 (Homo sapiens) (UniProt P10635); test: Cytochrome P450 family 2 subfamily D member 6 (CYP2D6) small molecule antagonists: luciferase biochemical (cell-free) qHTS assay (AID 1645840; active = well fitted curve in the direction sought with a large enough effect in the repeat runs; an effect the other way counts as inactive or inconclusive; note: nearly all actives have a fitted effect of over 55% in size; note: potency is the fitted concentration of half-maximal effect); conditions: P450-Glo CYP2D6 enzyme, luciferin luminescence, 1 h; series mostly up to 57.4 µM
# Cytochrome P450 2D6 (Homo sapiens), sequence (P10635 whole entry, looked up): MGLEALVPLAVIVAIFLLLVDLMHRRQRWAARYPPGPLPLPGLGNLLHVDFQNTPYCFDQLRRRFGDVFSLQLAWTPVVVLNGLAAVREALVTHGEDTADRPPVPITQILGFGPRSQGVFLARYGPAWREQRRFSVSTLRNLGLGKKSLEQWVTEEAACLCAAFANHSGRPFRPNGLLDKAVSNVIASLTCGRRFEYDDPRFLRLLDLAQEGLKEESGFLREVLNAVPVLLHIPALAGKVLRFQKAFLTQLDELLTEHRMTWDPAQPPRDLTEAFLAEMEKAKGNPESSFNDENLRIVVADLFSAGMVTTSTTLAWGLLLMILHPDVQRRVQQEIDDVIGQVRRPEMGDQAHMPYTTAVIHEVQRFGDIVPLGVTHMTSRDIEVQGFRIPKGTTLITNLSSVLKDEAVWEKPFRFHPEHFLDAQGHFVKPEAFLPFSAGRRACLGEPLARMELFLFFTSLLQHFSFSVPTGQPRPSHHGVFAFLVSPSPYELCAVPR
# Procedure, shortened: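 P450-Glo luminescent screen: recombinant CYP2D6 enzyme–proluciferin substrate mix preincubated with compound 10 min at room temperature, then NADPH regeneration added for 1 h at room temperature. Detection reagent added for 20 min; luciferin light read as relative luminescence units.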
# [4] = target: Cytochrome P450 2C9 (Homo sapiens) (UniProt P11712); test: Cytochrome P450 family 2 subfamily C member 9 (CYP2C9) small molecule antagonists: luciferase biochemical (cell-free) qHTS assay (AID 1645842; active = well fitted curve in the direction sought with a large enough effect in the repeat runs; an effect the other way counts as inactive or inconclusive; note: nearly all actives have a fitted effect of over 55% in size; note: potency is the fitted concentration of half-maximal effect); conditions: P450-Glo CYP2C9 enzyme assay, luciferin luminescence; series mostly up to 57.4 µM
# Cytochrome P450 2C9 (Homo sapiens), sequence (P11712 whole entry, looked up): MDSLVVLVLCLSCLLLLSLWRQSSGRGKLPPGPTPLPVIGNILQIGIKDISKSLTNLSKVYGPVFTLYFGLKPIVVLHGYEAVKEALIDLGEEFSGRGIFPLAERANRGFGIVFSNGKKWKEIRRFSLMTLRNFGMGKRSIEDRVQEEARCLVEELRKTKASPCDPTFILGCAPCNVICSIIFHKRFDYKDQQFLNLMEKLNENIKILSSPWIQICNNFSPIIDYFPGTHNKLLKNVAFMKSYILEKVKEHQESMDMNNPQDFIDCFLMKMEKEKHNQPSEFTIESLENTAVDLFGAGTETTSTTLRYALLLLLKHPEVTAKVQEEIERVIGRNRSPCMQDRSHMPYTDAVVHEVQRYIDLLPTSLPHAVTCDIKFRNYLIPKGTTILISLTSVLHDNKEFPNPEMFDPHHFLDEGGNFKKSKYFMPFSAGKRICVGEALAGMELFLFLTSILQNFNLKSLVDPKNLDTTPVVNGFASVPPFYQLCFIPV
# Procedure, shortened: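 Luminescence, after 20 min with luciferin detection reagent, reflected CYP2C9 turnover during a 1 h NADPH-driven reaction at 37C. Enzyme-substrate mix contained 0.4% bovine serum albumin and was preincubated with compound 10 min at room temperature.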
# [5] = target: Papain (Carica papaya) (UniProt P00784); test: Primary qHTS assay for inhibitors of the protease papain (AID 1645873); conditions: papain Z-FR-AMC cleavage, AMC fluorescence; series mostly up to 49.8 µM;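 note: papain turnover of Z-FR-AMC read as the AMC fluorescence gain over 10 min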
# Papain (Carica papaya), sequence (P00784 whole entry, looked up, the tested form may be a part): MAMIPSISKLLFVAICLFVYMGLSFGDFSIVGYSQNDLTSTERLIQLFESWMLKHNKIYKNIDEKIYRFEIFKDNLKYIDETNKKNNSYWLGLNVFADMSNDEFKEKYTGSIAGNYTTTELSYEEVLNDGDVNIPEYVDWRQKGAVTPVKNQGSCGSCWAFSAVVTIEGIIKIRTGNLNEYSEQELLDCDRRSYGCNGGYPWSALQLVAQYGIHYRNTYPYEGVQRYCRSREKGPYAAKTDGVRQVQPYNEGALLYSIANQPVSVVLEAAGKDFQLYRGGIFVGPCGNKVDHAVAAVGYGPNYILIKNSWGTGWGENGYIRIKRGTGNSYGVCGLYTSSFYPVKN
# [6] = Primary qHTS for inhibitors of nuclear receptor binding SET domain protein 2 (NSD2) in an isogenic RCH-ACV NSD2 p.E1099K mutant (9B) (AID 1645876); conditions: RCH-ACV NSD2 E1099K (9B) viability, CellTiter-Glo, 72 h; series mostly up to 44.9 µM; note: nearly all actives have a fitted effect of over 70% in size
# [7] = Primary qHTS for inhibitors of nuclear receptor binding SET domain protein 2 (NSD2) in an RCH-ACV wild type WT cells (2C) (AID 1645877); conditions: RCH-ACV (leukaemia line) NSD2 WT (2C) viability, CellTiter-Glo, 72 h; series mostly up to 44.9 µM; note: nearly all actives have a fitted effect of over 70% in size
# [8] = NCATS anti-infectives library activity on HEK293 viability as a counter-qHTS vs the C. elegans viability qHTS (AID 1745854); conditions: HEK293 viability counter-screen; series mostly up to 41.8 µM
# Procedure, shortened: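 HEK293 cells, 1500 per well, exposed 24 hr at 37C in 5% CO2 to compounds in a 1:5 titration, up to 41.7 uM final. Viability read as CellTiter-Glo luminescence after 10 min at room temperature.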
smiles,measurement,setting,value
O=c1c(-c2ccc(O)cc2)coc2cc(O[C@@H]3O[C@H](CO)[C@H](O)[C@H](O)[C@H]3O)ccc12,Potency,[1],inactive
COc1ccc(-c2oc3c(CC=C(C)C)c(OC4O[C@H](CO)[C@@H](O)[C@H](O)[C@@H]4O)cc(O)c3c(=O)c2OC2O[C@@H](C)[C@H](O)[C@@H](O)[C@@H]2O)cc1 (stereo partly specified),Potency,[1],inactive
O=C1NC(=O)C(=Cc2cccc(C(F)(F)F)c2)S1,Potency,[1],inactive
O=C(O)c1ccc(-c2cc3cccnc3c(-c3ccc4nonc4c3)n2)cc1,Potency,[1],inactive
Cc1cccc(C)c1OCC(C)N (stereo unspecified),Potency,[1],inactive
same,Potency,[2],inactive
same,Potency,[3],13.8 µM (active) and 21.3 µM (active)
same,Potency,[4],inactive
same,outcome,[5],inactive
same,Potency,[6],inactive
same,Potency,[7],inactive
CC(=Cc1ccccc1)C=C1SC(=S)N(CC(=O)O)C1=O,Potency,[1],inactive
CC(=O)CCCCn1c(=O)c2c(ncn2C)n(C)c1=O,Potency,[1],inactive
same,Potency,[2],inactive
same,Potency,[3],inactive
same,Potency,[4],inactive
same,outcome,[5],inactive
same,Potency,[6],inactive
same,Potency,[7],inactive
same,outcome,[8],inactive
O=C1c2c(O)cc(O)cc2O[C@H](c2cc(O)c(O)c(O)c2)[C@H]1O,Potency,[1],inactive
CC1(C)CCC[C@@]2(C)[C@@H]1CC[C@@]1(C)OC(=O)C[C@H]21,Potency,[1],inactive
OC[C@H]1O[C@@H](n2cnc3c2NC=NC[C@@H]3O)C[C@H]1O,Potency,[1],inactive
CC(C)OC(=O)C(C)(C)Oc1ccc(C(=O)c2ccc(Cl)cc2)cc1,Potency,[1],inactive
same,Potency,[2],inactive
same,Potency,[3],inactive
same,Potency,[4],2.45 µM (active)
same,outcome,[5],inactive
same,Potency,[6],inactive
same,Potency,[7],inactive
C[C@]12CC[C@@H]3c4ccc(O)cc4CC[C@H]3[C@H]1C[C@@H](O)[C@H]2O,Potency,[1],inactive
